# Reference: the supplement of paper PMC6555819
# What was measured:
# Experiment in all cases: PBM binding z-score (relative to random genomic background probes); higher = stronger binding; sequences stand for … in GC…GCGATTGACAGCGTAGAATGAAGG
# [1] = test system: FXR:RXRa (NR concentration 270 nM, RXRa partner concentration 90 nM)
# In short: (§1)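 Ligand-free nuclear receptor dimers were applied to custom Agilent 4×180K protein-binding microarrays whose double-stranded probes carried direct-repeat seeds, single-nucleotide variants, half-site ablations and random human genomic background sequences in 34-nt variable regions. Incubation lasted 1 h. Binding z-scores were computed against the random background probes from regression-normalized fluorescence.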
# [2] = test system: LXRa:RXRa (NR concentration 270 nM, RXRa partner concentration 90 nM)
# In short: as §1
# [3] = test system: LXRa homodimer (NR concentration 270 nM)
# In short: as §1
# [4] = test system: LXRb:RXRa (NR concentration 270 nM, RXRa partner concentration 90 nM)
# In short: as §1
# [5] = test system: LXRb homodimer (NR concentration 270 nM)
# In short: as §1
# [6] = test system: PPARa:RXRa (NR concentration 270 nM, RXRa partner concentration 90 nM)
# In short: as §1
# [7] = test system: PPARg:RXRa (NR concentration 180 nM, RXRa partner concentration 90 nM)
# In short: as §1
# [8] = test system: PPARg:RXRa 270nM:90nM, anti-RXR (NR concentration 270 nM, RXRa partner concentration 90 nM)
# In short: as §1
# [9] = test system: PPARg:RXRa 30nM:10nM, anti-RXR (NR concentration 30 nM, RXRa partner concentration 10 nM)
# In short: as §1
# [10] = test system: PPARg:RXRa 90nM:30nM, anti-RXR (NR concentration 90 nM, RXRa partner concentration 30 nM)
# In short: as §1
# [11] = test system: PPARg:RXRa DBDmut IVT, anti-RXR (DBD mutation: RXRa K156A/R161A, NR concentration 270 nM, RXRa partner concentration 90 nM)
# In short: as §1
# [12] = test system: PPARg:RXRa IVT, anti-PPARg (NR concentration 270 nM, RXRa partner concentration 90 nM)
# In short: as §1
# [13] = test system: PPARg DBDmut:RXRa IVT, anti-PPARg (DBD mutation: PPARg1 K132A/R137A, NR concentration 270 nM, RXRa partner concentration 90 nM)
# In short: as §1
# [14] = test system: PPARg DBDmut IVT, anti-PPARg (DBD mutation: PPARg1 K132A/R137A, NR concentration 270 nM)
# In short: as §1
# [15] = test system: PPARg homodimer (NR concentration 180 nM)
# In short: as §1
# [16] = test system: PXR:RXRa (NR concentration 270 nM, RXRa partner concentration 90 nM)
# In short: as §1
# [17] = test system: PXR homodimer (NR concentration 270 nM)
# In short: as §1
# [18] = test system: RARa:RXR (NR concentration 270 nM, RXRa partner concentration 90 nM)
# In short: as §1
# [19] = test system: RARa homodimer (NR concentration 270 nM)
# In short: as §1
# [20] = test system: RARb:RXRa (NR concentration 270 nM, RXRa partner concentration 90 nM)
# In short: as §1
Sequence,PBM binding z-score [1],PBM binding z-score [2],PBM binding z-score [3],PBM binding z-score [4],PBM binding z-score [5],PBM binding z-score [6],PBM binding z-score [7],PBM binding z-score [8],PBM binding z-score [9],PBM binding z-score [10],PBM binding z-score [11],PBM binding z-score [12],PBM binding z-score [13],PBM binding z-score [14],PBM binding z-score [15],PBM binding z-score [16],PBM binding z-score [17],PBM binding z-score [18],PBM binding z-score [19],PBM binding z-score [20]
ATCTCTAGGTAAGACGCAGTTCAGTGAAGAACGC,0.238,0.0302,0.0448,-0.176,0.151,-0.0926,0.38,0.423,0.101,0.323,1.69,0.781,-0.276,0.85,0.0862,0.526,0.389,-0.309,0.278,0.0267
ATATGTAGGTTAGATGGGGTCATTCAGACTAGGC,4.98,5.67,3.54,4.97,1.56,5.11,5.98,5.22,2.6,4.55,6.56,6.05,2.97,2.15,2.79,6.56,4.01,6.01,1.98,2.93
CCAGACAGGTGAAAAGTAACTCAGTCTGGTACGC,-0.306,-0.0475,-0.078,0.0504,-0.286,1.01,1.08,2.27,0.369,1.43,1.47,0.789,-0.595,-0.539,0.332,-0.0943,-0.142,0.133,0.489,0.36
TCGAGTAGGTTAGGGCCATTCAGAATGGCGTCGA,0.218,-0.0329,-0.658,-0.207,-1.05,0.58,0.0561,0.722,0.497,0.65,1.63,0.942,-0.334,0.0284,-0.315,0.054,-0.626,-0.18,-0.395,0.699
ATCTCTAGGTAACCAAGATCAGTGAATGCCGAAC,0.221,0.126,0.199,0.274,0.276,0.613,0.694,0.588,0.161,0.426,2.88,2.67,0.887,1.13,0.619,0.0058,0.344,0.377,0.145,0.119
AGTCGAAGTTCATCTAGGTAACGTAAGATATGCT,2.95,2.8,1.21,1.62,0.0848,2.8,1.9,2.32,0.883,1.66,0.32,2.06,0.625,0.713,1.04,3.3,2.97,1.67,0.799,3.05
CGTCCAAGGCCAATGCTAGGTCAGTGAAAGCATT,0.0419,-0.0335,0.187,-0.036,-0.831,0.242,-0.45,-0.432,-1.33,-0.866,-0.0283,0.421,-0.963,-1.46,0.131,0.224,-0.267,0.552,-1.03,2.19
